In experiment [1] the test system is MDA-MB-231. Put plainly: cell viability relative to vehicle unstimulated control (fraction); higher = more viable cells. The following applies: pre-treatment time: 18 h then 24 h IFNg/TNF.
The test system of experiment [2] is MDA-MB-231. Put plainly: kynurenine production, fold change vs DMSO IFNg/TNF control; higher = more kynurenine produced (less inhibition). The following applies: pre-treatment time: 18 h then 24 h IFNg/TNF. Summed up:
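After trichloroacetic acid and p-dimethylaminobenzaldehyde treatment, supernatants were read at 492 nm, with 0–100 μM standards. These came from MDA-MB-231 cells (7 × 10^4/well, 96-well plates) pre-treated 18 h with natural products in 0.1% DMSO and then exposed 24 h to IFNγ (1 U/ml) and TNF (6.25 ng/ml) at 37°C. Values for kynurenine production are fold changes over same-plate cytokine-stimulated vehicle wells, averaged over duplicate plates in the first screening round.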

Counter-ions that a name gives are not always drawn. ± gives the standard deviation of the averaged measurements.
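Wherever cell viability relative to vehicle unstimulated control is given: viability of the cells left after supernatant collection, read with Deep Blue dye added for 4 h, as absorbance at 570 nm minus 600 nm.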

Turning to `C[C@@H]1O[C@@H](O[C@H]2[C@H](Oc3cc(O)c4c(c3)O[C@H](c3ccc(O)cc3)CC4=O)O[C@H](CO)[C@@H](O)[C@@H]2O)[C@H](O)[C@H](O)[C@H]1O` [Naringin] (compound dose: 10 uM), in the experiment on MDA-MB-231 [1], the cell viability was 1.02 ± 0.015. Further, the kynurenine production in the experiment on MDA-MB-231 [2] turned out to be 1.15 ± 0.036.
Consider `CC(/C=C/C=C(\C)C(=O)O)=C\C=C\C=C(C)\C=C\C=C(/C)C(=O)O` [Transcrocetin meglumine salt] (compound dose: 10 uM), for which the cell viability with MDA-MB-231 [1] came out at 1.02 ± 0.038. Moreover, the kynurenine production in the experiment on MDA-MB-231 [2] is 0.737 ± 0.064.
With `CC(C)C1=CC2=CC[C@@H]3[C@](C)(CCC[C@@]3(C)C(=O)O)[C@H]2CC1` [Abietic acid] (compound dose: 10 uM), the cell viability with MDA-MB-231 [1] was 1.08 ± 0.025. Also, the kynurenine production in the experiment with MDA-MB-231 [2] was found to be 0.803 ± 0.22.
Take `CC(C)(O)[C@@H]1CC[C@](C)([C@H]2[C@@H](O)C[C@@]3(C)[C@@H]4C[C@H](O)[C@H]5C(C)(C)[C@@H](O[C@@H]6OC[C@@H](O)[C@H](O)[C@H]6O[C@@H]6O[C@H](CO)[C@@H](O)[C@H](O)[C@H]6O)CC[C@@]56C[C@@]46CC[C@]23C)O1` [Astragaloside III] (compound dose: 10 uM): the cell viability with MDA-MB-231 [1] was 1.03 ± 0.069. The kynurenine production in the experiment on MDA-MB-231 [2] was found to be 0.822 ± 0.018.
Turning to `C=C(C)[C@@H]1CC[C@]2(C)CC[C@]3(C)[C@H](CC[C@@H]4[C@@]5(C)CC[C@H](O)C(C)(C)[C@@H]5CC[C@]43C)[C@@H]12` [Lupeol] (compound dose: 2 uM), the cell viability in the experiment on MDA-MB-231 [1] is 0.861 ± 0.041. Moreover, the kynurenine production in the experiment on MDA-MB-231 [2] was found to be 0.921 ± 0.085.
Take `C[C@@H]1O[C@@H](O[C@H]2[C@H](O[C@H]3CC[C@]4(C)[C@H]5CC=C6[C@@H]7CC(C)(C)CC[C@]7(C(=O)O)CC[C@@]6(C)[C@]5(C)CC[C@H]4C3(C)C)OC[C@H](O[C@@H]3O[C@H](CO)[C@@H](O)[C@H](O)[C@H]3O)[C@@H]2O)[C@H](O)[C@H](O)[C@H]1O` [Hederacolchiside A1] (compound dose: 10 uM): the cell viability in the experiment on MDA-MB-231 [1] was 0.221 ± 0.013. The kynurenine production in the experiment with MDA-MB-231 [2] worked out at 0.396 ± 0.15.

For the origin of these results see the supplement of paper PMC13094657.
